Experimental findings from paper PMC7826789 (International Journal of Molecular Sciences, 2021) are described below.

Common to all, as to details: Compound Concentration (nM):1000
For experiment [1], the system named is AAK1.
For experiment [2], the system named is ABL1(E255K)-phosphorylated.
The test system of experiment [3] is ABL1(F317I)-nonphosphorylated.
Experiment [4] relates to ABL1(F317I)-phosphorylated.
The subject of experiment [5] is ABL1(F317L)-nonphosphorylated.
Experiment [6] concerns ABL1(F317L)-phosphorylated.
Experiment [7] deals with ABL1(H396P)-nonphosphorylated.
For experiment [8], the system named is ABL1(H396P)-phosphorylated.
In experiment [9] the test system is ABL1(M351T)-phosphorylated.
Experiment [10] concerns ABL1(Q252H)-nonphosphorylated.
For experiment [11], the system named is ABL1(Q252H)-phosphorylated.
Experiment [12] deals with ABL1(T315I)-nonphosphorylated.
Experiment [13] has as its system ABL1(T315I)-phosphorylated.
Experiment [14] concerns ABL1(Y253F)-phosphorylated.
The subject of experiment [15] is ABL1-nonphosphorylated.
For experiment [16], the system named is ABL1-phosphorylated.
For experiment [17], the system named is ABL2.
Experiment [18] concerns ACVR1B.
Experiment [19] has as its system ACVR1.
Experiment [20] has as its system ACVR2A.

Each structure is given as a SMILES string.
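Note: KINOMEscan scanMAX binding as percent activity remaining versus control; lower means stronger binding.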

Consider `COc1cc(N2CCN(C(C)C)CC2)ccc1Nc1nc(Nc2ccc(F)cc2C(=O)NC[C@@H](O)CO)c2cc[nH]c2n1` [GSK1392956A], for which the “Percent Control” value in [1] is reported as 64%; in experiment [2], 100%; in [3], 100%; in [4] it was 87%; in experiment [5], 95%; in [6], 49%. The “Percent Control” value turned out to be 97% in experiment [7]; 100% in experiment [8]; 97% in experiment [9]; 100% in experiment [10]; 100% in experiment [11]; 100% in [12]. Further, the “Percent Control” value in experiment [13], in [14], in experiment [15], in experiment [16], in experiment [17] and in experiment [18] was 100% throughout. Further, the “Percent Control” value in [19] and in experiment [20] was 100% each time.
Turning to `NS(=O)(=O)c1ccc(N/N=C2\C(=O)Nc3ccc(C(=O)NCCc4c[nH]cn4)cc32)cc1` [GW300660X], the “Percent Control” value is recorded as 100% in experiment [1]; 100% in [2]; 100% in [3]; 77% in experiment [4]; 98% in [5]; 100% in experiment [6]. The “Percent Control” value in experiment [7] was determined as 93%; in experiment [8], 100%; in experiment [9] it was 100%; in experiment [10] it was 99%; in experiment [11] it was 100%; in experiment [12], 100%. The “Percent Control” value in [13] was 86%; in [14] it was 100%; in [15] it was 100%; in experiment [16], 91%; in experiment [17], 100%; in experiment [18] it was 100%. In addition, the “Percent Control” value in experiment [19] and in experiment [20] was 100% throughout.
Turning to `CN(C)c1cc2c(Nc3ccc4c(cnn4Cc4ccccc4)c3)ncnc2cn1` [GW282974X], the “Percent Control” value in [1] was 75%; in experiment [2], 59%; in experiment [3], 84%; in experiment [4], 91%; in [5], 99%; in experiment [6], 50%. The “Percent Control” value came out at 63% in [8]; 100% in experiment [9]; 48% in [10]; 66% in [11]; 74% in experiment [12]; 100% in experiment [13]. For the same molecule, the “Percent Control” value in [14] stood at 65%; in [16], 54%; in experiment [17], 95%; in [18], 100%; in [19], 87%; in [20] it was 100%.
For the molecule `COc1ccc2[nH]c3c4[nH]c5ccc(OC)cc5c4c4c(c3c2c1)C(=O)NC4=O` [GW296115X], the “Percent Control” value in experiment [1] worked out at 53%; in [2] it was 64%; in experiment [3], 87%; in [4] it was 73%; in experiment [5], 84%; in experiment [6], 75%. For the same molecule, the “Percent Control” value stood at 34% in [7]; 65% in experiment [8]; 68% in experiment [9]; 28% in experiment [10]; 36% in experiment [11]; 44% in experiment [12]. Besides, the “Percent Control” value in [13] was 94%; in experiment [14], 53%; in experiment [15], 58%; in experiment [16], 57%; in experiment [17], 82%; in experiment [18], 100%. The “Percent Control” value in experiment [19] amounted to 77%; in [20], 58%.
`NS(=O)(=O)c1ccc(N/N=C2\C(=O)Nc3ccc(C(=O)NCc4ccncc4)cc32)cc1` [GW300657X]: the “Percent Control” value is reported as 29% in experiment [1]; 79% in experiment [2]; 85% in [3]; 81% in experiment [4]; 92% in experiment [5]; 54% in experiment [6]. In addition, the “Percent Control” value in [7] is reported as 63%; in experiment [8], 82%; in [9] it was 91%; in experiment [10] it was 78%; in experiment [11], 72%; in [12], 97%. In addition, the “Percent Control” value was 98% in experiment [13]; 82% in experiment [14]; 79% in experiment [15]; 77% in experiment [16]; 100% in experiment [17]; 100% in experiment [18]. In addition, the “Percent Control” value in experiment [19] and in [20] was 100% throughout.
As for `COC(=O)Nc1nc2ccc(Oc3ccc(NC(=O)Nc4cc(C(F)(F)F)ccc4F)cc3)cc2s1.Cl` [GW693917A], the “Percent Control” value in [1] turned out to be 100%; in [2] it was 28%; in [3], 4.5%; in experiment [4], 36%; in experiment [5], 3.6%; in [6], 14%. Further, the “Percent Control” value is given as 0% in [7]; 15% in [8]; 12% in [9]; 0% in experiment [10]; 32% in [11]; 5.1% in experiment [12]. Also, the “Percent Control” value in [13] is recorded as 6.7%; in experiment [14], 15%; in experiment [15], 3.1%; in experiment [16], 13%; in experiment [17], 2.6%; in [18], 100%. In addition, the “Percent Control” value in [19] stood at 89%; in experiment [20], 100%.
Consider `CC(C)COC(=O)c1ccc2c(c1)/C(=C/Nc1ccc(S(N)(=O)=O)cc1)C(=O)N2` [GW416981X], for which the “Percent Control” value turned out to be 26% in experiment [1]; 100% in [2]; 100% in [3]; 83% in [4]; 100% in experiment [5]; 100% in experiment [6]. Moreover, the “Percent Control” value in experiment [7] stood at 75%; in [8], 100%; in experiment [9] it was 100%; in experiment [10], 95%; in experiment [11] it was 100%; in experiment [12], 100%. For the same molecule, the “Percent Control” value came out at 73% in experiment [13]; 100% in [14]; 100% in [15]; 100% in experiment [16]; 100% in [17]; 100% in experiment [18]. The “Percent Control” value in experiment [19] and in [20] was 100% throughout.
Regarding `CC1=C(C(=O)Nc2ccc3[nH]ncc3c2)C(c2ccc(Cl)c(Cl)c2)CC(=O)N1` (stereo not drawn) [GSK299115A], the “Percent Control” value in experiment [1] is 73%; in [2], 96%; in experiment [3], 100%; in experiment [4], 72%; in experiment [5], 75%; in experiment [6], 74%. Further, the “Percent Control” value in [7] was 79%; in experiment [8], 95%; in experiment [9], 87%; in experiment [10], 75%; in experiment [11] it was 100%; in experiment [12], 83%. For the same molecule, the “Percent Control” value came to 90% in [13]; 97% in experiment [14]; 74% in experiment [15]; 94% in experiment [16]; 83% in experiment [17]; 100% in experiment [18]. In addition, the results for the “Percent Control” value in [19] and in experiment [20] were 95% and 80%, respectively.
As to `CC1=C(C(=O)Nc2ccc3[nH]ncc3c2)C(c2ccc3ccccc3c2)CC(=O)N1` (stereo not drawn) [GSK270822A], the “Percent Control” value in experiment [1] is given as 81%; in [2] it was 83%; in experiment [3] it was 100%; in experiment [4], 67%; in experiment [5] it was 87%; in [6], 68%. Further, the “Percent Control” value in [7] is listed as 59%; in experiment [8] it was 86%; in [9] it was 80%; in [10], 50%; in [11], 84%; in [12], 48%. In addition, the “Percent Control” value in experiment [13] is 76%; in experiment [14], 79%; in [15] it was 54%; in experiment [16], 80%; in [17] it was 100%; in [18] it was 97%. In addition, the “Percent Control” value is listed as 93% in experiment [19] and 100% in experiment [20].
For the molecule `C/C(Nc1ccc(S(N)(=O)=O)cc1)=C1/C(=O)Nc2ccccc21` [GW335962X], the “Percent Control” value came to 67% in [1]; 82% in [2]; 88% in experiment [3]; 83% in [4]; 100% in experiment [5]; 89% in experiment [6]. Further, the “Percent Control” value in [7] worked out at 72%; in experiment [8] it was 91%; in [9], 82%; in experiment [10], 76%; in experiment [11], 96%; in [12] it was 100%. The “Percent Control” value in experiment [13] turned out to be 86%; in experiment [14], 89%; in experiment [15], 88%; in experiment [16], 82%; in experiment [17] it was 100%; in [18], 100%. For the same molecule, the “Percent Control” value in experiment [19] and in experiment [20] was 100% in each case.
